# Hits are enriched below; roughly 19% of the tested compounds scored in any of these assays.
# HT1080 IDH1KD tx: toxicity to HT-1080 IDH1 knockdown cells (counter line). HT-1080 IDH1 knockdown viability, ATP luminescence, 48 h. Potency, µM (doses to about 46.1 µM), hits mostly cytotoxic. 2% of 360,000 active
#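 Cytotoxicity counter-line: IDH1KD HT-1080, 48 h, CellTiter-Glo. Curves classed by r2, magnitude and activity.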
# HT1080-NT tox: kills 2HG-producing HT-1080-NT fibrosarcoma cells | 1.6% of 360,000 active | Potency, µM (series often up to 46.1 µM), most hits filed as cytotoxic | HT-1080-NT fibrosarcoma viability, CellTiter-Glo ATP luminescence, 48 h | AID 686970;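 note: NT is the 2HG producing partner of a matched IDH1 knockdown line; nearly all actives have a fitted effect of over 55% in size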
#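 HT-1080-NT fibrosarcoma cells (2HG-overproducing), 750 cells/well in RPMI with 5% FBS, dosed after 2 h and incubated 48 h at 37C. CellTiter-Glo luminescence normalized to DMSO and no-cell wells; concentration-response curves fitted and classed.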
# IL1B secr inh: inflammasome signaling inhibition, IL-1 beta readout; THP-1 LPS/ATP IL-1B secretion, AlphaLISA, 16 h; active compounds read low; activity change, % at 57.5 µM; 4.7% of 360,000 active; in the data active = activity change below about -50%; inconclusive = mostly about -30% to -49%
#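 THP-1 cells pretreated 1 hr with compounds (up to 57.5 uM final), then stimulated with LPS (250 ng/mL final) plus ATP (1.25 mM final); secreted IL-1B measured by AlphaLISA after 16 hr, decreased signal indicating inhibition.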
# TDP1 cell noCPT: qHTS for Inhibitors of human tyrosyl-DNA phosphodiesterase 1 (TDP1): qHTS in cells in absence of CPT. DT40 Tdp1-/- hTDP1 cells, no CPT, ATP luminescence, 48 h. Potency, µM (titrated, usually from 46.2 µM), most hits filed as inhibitors. 15% of 420,000 active; note: nearly all actives have a fitted effect of over 55% in size
#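 No-CPT arm: Tdp1-/-;hTDP1 DT40 cells (400/well) plus compounds, incubated ≥48 hr at 37 °C. Readout CellTiter-Glo luminescence.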
# TDP1 cell CPT: growth inhibition of DT40 Tdp1-/-;hTDP1 cells with camptothecin (screen for TDP1 inhibitors) | chicken DT40 Tdp1-/-;hTDP1 cells + 20 nM CPT, ATP luminescence, 48 h | Potency, µM (top dose mostly 46.2 µM), actives largely listed as inhibitors | 12% of 420,000 active; note: nearly all actives have a fitted effect of over 55% in size
#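 Chicken DT40 Tdp1-/- cells stably complemented with human TDP1 were seeded at 400 cells/well in medium containing 20 nM camptothecin, exposed to pin-transferred compounds, and grown at 37 °C for at least 48 hr. Viability was read as ATP luminescence.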
# Numbers stand for hits; – = inactive; ? = inconclusive; · = not tested or not shown; [ ] = another dose, or the depositor's remark. Unless noted, calls come from the whole dose curve; as a rule, active = well fitted curve in the direction sought with a large enough effect; inconclusive = small, poorly fitted or top-dose-only effect, or another doubt; inactive = no such curve, though single readings can be large; an effect the other way counts as inactive or inconclusive.
SMILES,HT1080 IDH1KD tx,HT1080-NT tox,IL1B secr inh,TDP1 cell noCPT,TDP1 cell CPT
COC(=O)c1ccc(OCC(=O)NC2CCCCCCC2)cc1,–,–,–,16.4µM,?
COc1ccccc1NC(=O)c1ccc(NC(=O)CSc2nc(N)cc(=O)[nH]2)cc1,–,–[9.24 µM],?,–,–
Cc1cccc(NC(=O)C(Cc2ccccc2)c2nn[nH]n2)c1C (stereo unspecified),–,–,–,–,–
CCOC(=O)c1c(C)[nH]c(C)c1S(=O)(=O)NCC(=O)Nc1ccc(C)cc1C,·,·,·,–,–
c1ccc(Cc2nc3ccccc3n2Cc2ccccc2)cc1,?,–,–,?,–
CN(c1ccc(C(=O)N2CCN(Cc3ccc4c(c3)OCO4)CC2)cc1)S(C)(=O)=O,–,–,–,–,–
COc1ccc(CN2C(=O)c3ccccc3C2C(=O)NC2CCCCCC2)c(OC)c1 (stereo unspecified),–,–,-53.8,?,–
COc1ccc(OC)c(CNC(=O)c2cc3ccc4cccnc4c3[nH]2)c1,·,·,·,25.9µM,?
COCC(=O)Nc1cc(C(=O)N2CCCCC2c2nccs2)c2c(c1)nc(-c1ccncc1)n2C (stereo unspecified),·,·,·,–,–
Cc1ccc(S(=O)(=O)N2C[C@H]3C(=O)C[C@@H](c4ccc(Cl)cc4)N(S(=O)(=O)c4ccccc4C)[C@H]3C[C@H]2c2ccc(Cl)cc2)cc1,–,–,–,?,–
O=C1C(c2ccccc2)C2C=CC(C2)N1O (stereo unspecified),–,–,–,–,–
CCOc1ccccc1Nc1nc2ccccc2c2nncn12,·,·,·,?,–
CC(C)CCNC(=O)NC(=O)CSc1ncccn1,–,–,–,–,–
CC(C)CNC(=S)N1CCC(C(=O)c2ccc3c(c2)OCCO3)CC1,–,–,–,23µM,?
COc1ccccc1C(CNC(=O)c1cccc(S(=O)(=O)Nc2ccc(F)cc2)c1)N1CCCC1 (stereo unspecified),–,–,–,20.6µM,?
CCc1cccc(CC)c1NC(=O)c1cccc(S(=O)(=O)N2CCN(C)CC2)c1,–,–,–,–,–
C=CCn1c(C)cc(C(=O)Cn2c(C(C)O)nc3ccccc32)c1C (stereo unspecified),–,–,–,9.2µM,21µM
COc1ccc2cc(S(=O)(=O)NCc3cccnc3)ccc2c1,?,–,–,8.2µM,?
CCOC(=O)c1cnc2c(C)c(C)ccc2c1NCCN1CCOCC1,–,–,?,?,?
Cc1cccc(C)c1NC(=S)NC(C)CCc1ccccc1 (stereo unspecified),–,–,–,16µM,?
COc1ccc(-c2cn3c(n2)sc2cc(C(=O)NCCCN4CCCCC4)ccc23)cc1,·,·,·,0.731µM,1.03µM
O=c1c2c(nc3c(-c4cccc5ccccc45)c[nH]n13)CCC2,–,–,–,?,25µM
N#Cc1c(-c2ccc(Cl)cc2)ccn2nc(C3CCCCC3)nc12,–,–,–,–,?
O=C(CSc1n[nH]c(-c2ccc(F)cc2)n1)N1CCN(c2ccc(F)cc2)CC1,·,·,·,23µM,16µM
CCCN1CCN(C(=O)c2cc(COc3ccc(F)c(F)c3)on2)CC1,–,–,–,–,–
SMILES,HT1080 IDH1KD tx,HT1080-NT tox,IL1B secr inh,TDP1 cell noCPT,TDP1 cell CPT
Cc1ccc(CN2C(=O)C(CC(C)C)Nc3ncnc(N4CCOCC4)c32)cc1 (stereo unspecified),–,–,–,–,–
COc1ccc(CNC(=O)CC2C[C@H](C(=O)N3CCOCC3)[C@@]3(CCC4CCCC4)c4[nH]c5ccccc5c4CCN3C2=O)cc1OC (stereo partly specified),–,–,–,23µM,?
O=C(c1cccc(C(F)(F)F)c1)N1CCC2(CC1)NCCc1[nH]cnc12,–,–,–,–,–
CCS(=O)(=O)Nc1ccc(C(=O)c2ccccc2)cc1,–,–,-52.0,–,–
CCOc1ccc(Br)cc1/C(C)=N\NC1=NCCN1,?,21µM,-80,4.6µM,5.8µM
Cc1ccc(N2C3=C(C(=O)CC(C)(C)C3)C(c3cn(C)nc3C)C3=C2CC(C)(C)CC3=O)cc1,?,–,–,13µM,15µM
CCn1c(CC(=O)Nc2ccccc2OC)nnc1SCC(=O)Nc1ccccc1F,–,–,–,–,–
CC1=C(c2ccc(Cl)cc2)S(=O)(=O)NC1=NCCCN1CCN(c2cc(C)ccc2C)CC1,·,·,·,5.2µM,2.6µM

# Screening results as filed in PubChem.
